Test results from PubChem BioAssay AID449762 (Southern Research Specialized Biocontainment Screening …, 2010).
Hit rate of the full screen: of about 330,000 compounds, about 1,900 (0.58%) were called active. Roughly 4% stayed inconclusive and do not appear here. Not all results are given here. Potency and affinity values are given separately. Unmarked numbers belong to inactive results. Cut-off read from the data, not from the text of the source: inconclusive = inhibition above about 70% without an active follow-up result; inactive = below that.

test: M. tuberculosis growth inhibition, HTS (AID 449762);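 note: bacterial growth assessed after seven days of incubation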; conditions: M. tuberculosis H37Rv growth inhibition, 7H9 media; at 25 µM; stronger effect = higher value

| SMILES | inhibition |
| --- | --- |
| CCCCc1nc2cc(C(=O)NCc3nccn3CC)ccc2o1 | -0.01% |
| O=C(NC(=S)NCCO)c1sc2ccccc2c1Cl | -1.03% |
| O=C(NNC(=S)NC1CCCCC1)c1sc2ccccc2c1Cl | 4.12% |
| COC(=O)C1CCN(C(=O)COC(=O)c2cc(-c3cccs3)nn2-c2ccccc2)CC1 | 68.6% |
| NC(=O)COC(=O)c1cc(-c2cccs2)nn1-c1ccccc1 | 3.52% |
| O=[P+](Cc1ccccc1)Cc1ccccc1 | 5.56% |
| CCOc1cc2c(cc1OCC)-n1cccc1C(c1ccc(F)cc1)NC2 (configuration not stated) | 4.18% |
| CCOc1cc2c(cc1OCC)-n1cccc1C(c1ccc(OC)cc1)NC2 (configuration not stated) | 12.2% |
| CCN1CCN(C(C(=O)NC2CCCCC2)c2ccc(Cl)cc2)CC1 (configuration not stated) | -6.43% |
| COc1ccc(-c2cc(C)no2)cc1S(=O)(=O)NCCCN1CCN(c2ccccc2)CC1 | 1.94% |
| Cc1cc(-c2ccc(C)c(S(=O)(=O)NCCCN3CCN(c4ccccc4)CC3)c2)on1 | 36.8% |
| c1ccc2c(c1)nc1n2CCS1 | -2.74% |
| COc1cc(C(=O)NNC(=O)c2ccc3ccccc3n2)cc(OC)c1OC | 5.84% |
| COc1cccc(NC(=O)/C=C/c2ccccc2[N+](=O)[O-])c1 | -3.12% |
| CCN(CC)CCSc1nnc2c3ccccc3n(Cc3ccccc3)c2n1 | 3.52% |
| CCn1c2ccccc2c2nnc(SCCN3CCCCC3)nc21 | 5.94% |
| CCOC(=O)C1(CC2CCCCO2)CCN(Cc2nc3ccccc3nc2C)CC1 (configuration not stated) | 0.36% |
| CCOC(=O)c1cccc(NC(=O)C2CCN(S(=O)(=O)c3cccs3)CC2)c1 | -3.98% |
| CCN1CCN(C(=O)c2sc3ncnc(N4CCc5ccccc5C4)c3c2C)CC1 | 1.76% |
| COCCCNC(=O)c1sc2ncnc(N3CCc4ccccc4C3)c2c1C | 22.6% |
| O=C(NCCN1CCCCC1)c1ccc2c(c1)OCCO2 | 1.64% |
| O=C(O)CCC(=O)N1CCN(c2nc(-c3ccccc3Cl)c3cc(Br)ccc3n2)CC1 | 8.23% |
| O=C(O)CCCC(=O)N1CCN(c2nc(-c3ccccc3Cl)c3cc(Br)ccc3n2)CC1 | 2.83% |
| Cc1ccc(N(C(=O)c2csnn2)C(C(=O)NC2CCCCC2)c2ccccn2)c(C)c1 (configuration not stated) | -6.22% |
| COc1cc(CC(=O)O)ccc1OCc1ccccc1 | -4.67% |

| SMILES | inhibition |
| --- | --- |
| COc1ccc(N(CC(=O)NC2CCCCC2)C(=O)CNC(=O)c2cccs2)cc1OC | -4.95% |
| CCNC(=O)c1ccccc1NC(=O)c1cccc(S(=O)(=O)N2CCOCC2)c1 | 1.29% |
| COc1ccc(C(=O)NC(C)C2CC3CCC2C3)c(OC)c1 (configuration not stated) | 7.27% |
| Cc1ccccc1C(=O)NC(C)C1CC2CCC1C2 (configuration not stated) | 4.28% |
| COc1ccc(C(=O)NC(C)C2CC3CCC2C3)cc1 (configuration not stated) | 0.61% |
| CC(NC(=O)c1ccccc1Cl)C1CC2CCC1C2 (configuration not stated) | 4.24% |
| Cn1cnnc1SCC(=O)NCCc1ccccc1 | 0.84% |
| COC(=O)CCC(=O)Nc1cccc(Br)c1 | -7.91% |
| CC(C)(C)NC(=O)CSc1ncnc2c1nnn2Cc1ccccc1Cl | 18% |
| COCCCN1C(=O)c2ccc(C(=O)N3CCN(c4ccc(OC)cc4)CC3)cc2C1=O | 0.38% |
| Cc1cc(C)c(-n2nnnc2SCC(=O)c2cc3ccccc3o2)c(C)c1 | -0.74% |
| COC(=O)CSc1nnc(NC(=O)c2ccc3c(c2)OCO3)s1 | 56.1% |
| CCOC(=O)CNC(=O)CSc1nnc(NC(=O)c2ccc3c(c2)OCO3)s1 | -3.99% |
| COc1cccc(N2CCN(C(=O)c3cccn4c(=O)c5c(C)c(C)sc5nc34)CC2)c1 | -1.68% |
| CCOc1ccc(CCNC(=O)COC(=O)c2cc(OC)c(OC)c(OC)c2)cc1OCC | -6.27% |
| CCc1nnc(NC(=O)c2csc3c2CCC(C)C3)s1 (configuration not stated) | 0.85% |
| Cc1nnc(NC(=O)c2csc3c2CCC(C)C3)s1 (configuration not stated) | 6.53% |
| O=C(C1CCCN1S(=O)(=O)c1ccc(Cl)c(Cl)c1)N1CCOCC1 (configuration not stated) | 1.37% |
| OCC[C@H]1C[C@@H](O)[C@H](O)[C@]2(OCc3ccccc32)O1 | 4.05% |
| CN(C)CCCNC(=S)N(CCN(C)C)Cc1cc2cc3c(cc2[nH]c1=O)OCCO3 | -2.66% |
| CCOc1ccccc1N1CCN(CC(=O)Nc2cc(C)on2)CC1 | -0.33% |
| CC(=O)Nc1ccccc1O | -6.49% |
| O=C(Nc1ccccc1O)c1ccccc1O | -2.76% |
| CCC(=O)c1ccc(OCC(O)CNC2CCCC2)cc1 (configuration not stated) | -4.31% |
| Cc1ccc(Cn2ncc3c(N4CCN(Cc5ccc(Cl)cc5)CC4)ncnc32)cc1 | 35% |

| SMILES | inhibition |
| --- | --- |
| Clc1ccc(Cn2ncc3c(N4CCCC4)ncnc32)cc1 | 6.77% |
| COc1ccc(NC(=O)c2c3c(nc4ccccc24)CCC3)cc1 | 2.33% |
| CCC(O)(CC)C(=O)NN(C(=O)CCl)c1ccccc1 | 64.9% |
| CCCC(O)(CCC)C(=O)NN(C(=O)CCl)c1ccccc1 | 64.3% |
| CC(C)(C)NC(=O)C1Cc2ccccc2CN1S(=O)(=O)c1ccc(F)cc1 (configuration not stated) | -4.99% |
| CC(C)Oc1cccc(C(=O)C2CCCN(Cc3cnc(N4CCOCC4)s3)C2)c1 (configuration not stated) | 0.96% |
| CCOC(=O)N1CCN(S(=O)(=O)c2ccc(C(=O)N(CCN(CC)CC)c3nc4ccc(C)cc4s3)cc2)CC1 | -2.86% |
| CCN(CC)CCN(C(=O)c1ccc(S(=O)(=O)N2CCCCC2)cc1)c1nc2cc3c(cc2s1)OCO3 | 1.42% |
| CCN(CC)C(=O)N1CCC(NC(=O)c2ccc(C(C)(C)C)cc2)CC1 | 9.36% |
| Cc1cc(NC(=O)CSc2nc3ccccc3s2)no1 | 3.12% |
| Cc1ccc(C=C2C(=O)c3ccccc3C2=O)o1 | -3.84% |
| NS(=O)(=O)c1ccc(-c2ccc(/C=C3\C(=O)Nc4ccccc43)o2)cc1 | -2.7% |
| CC1CN(S(=O)(=O)c2cccc(C(=O)NCCCn3ccnc3)c2)CC(C)O1 (configuration not stated) | -14.2% |
| CCOC(=O)NC(=O)c1cn(N(C)c2ncc(C(F)(F)F)cc2Cl)c(=O)[nH]c1=O | -2.39% |
| CC(OC(=O)c1cc[n+]([O-])cc1)C(=O)Nc1ccc(Cl)cn1 (configuration not stated) | -4.2% |
| CC(OC(=O)c1ccco1)C(=O)Nc1ccc(Cl)cn1 (configuration not stated) | 0.78% |
| COC(=O)c1sccc1-n1cccc1C(=O)C(=O)N1CCCC1 | 0.85% |
| CCOCc1cnc(C)nc1NCC(=O)c1c(C)[nH]c2ccc(OC)cc12 | -0.42% |
| COc1cc2c(C(=O)N3CCN(c4cccc(Cl)c4)CC3)cn(C)c(=O)c2cc1OC | -1.4% |
| CCn1cc(C(=O)N2CCN(c3cccc(Cl)c3)CC2)c2cc(OC)c(OC)cc2c1=O | -2.64% |
| O=C(O)CCC(=O)NNC(=O)CCC1CCCCC1 | 0.82% |
| CCOC(=O)c1c(NC(=O)OC)sc(C(=O)N(CC)CC)c1C | 10.1% |
| CCN(CC)C(=O)c1[nH]cnc1C(=O)NCc1ccc(CNC(=O)OC(C)(C)C)cc1 | -4.15% |
| Cc1oc2nc(SCC(=O)NC3CCCCC3)nc(N)c2c1C | 3.18% |
| COc1cccc(CC2(CO)CCCN(Cc3cc4ccccc4[nH]3)C2)c1 (configuration not stated) | 10.5% |

| SMILES | inhibition |
| --- | --- |
| COc1cccc(CC2(CO)CCCN(Cc3ccc(C)s3)C2)c1 (configuration not stated) | 1.24% |
| COc1ccccc1CCNC(=O)CCSc1nc(-c2ccco2)cc(C(F)(F)F)n1 | -1.55% |
| CCCN=Cc1sc2ccc(OCC)cc2c1O | -4.1% |
| Cc1cccc(NC(=O)/C(C#N)=C\c2cccnc2)c1 | -10.8% |
| COc1cc2nc(CN3CC=C(c4ccccc4)CC3)[nH]c(=O)c2cc1OC | 3.16% |
| NC(=O)C1CCN(Cc2nc3cc(C(F)(F)F)ccc3c(=O)[nH]2)CC1 | 2.7% |
| COc1ccc(CCNC(=O)CCNS(=O)(=O)c2cccc3nonc23)cc1OC | 2.46% |
| COC(=O)/C=C1/S/C(=N/NC(=O)c2ccccc2)NC1=O | -1.82% |
| O=C(CN1CCCCC1)N/N=C/c1ccccc1OCc1ccccc1 | -1.99% |
| Cn1c(=O)c2c(ncn2CC(=O)Nc2ccccc2Sc2ccccc2)n(C)c1=O | -2.88% |
| CN(C)C(=O)c1cc(C(=O)c2ccc(F)cc2C(F)(F)F)c[nH]1 | -3.23% |
| CCSc1nnnn1-c1ccccc1 | 3.88% |
| c1ccc(-n2nnnc2SCCCSc2nc3ccccc3s2)cc1 | -4.17% |
| N#Cc1ccccc1OCC(=O)N1CCc2ccccc2C1 | -4.88% |
| Cc1ccc(-c2nnc(NCc3nc4ccccc4[nH]3)c3ccccc23)cc1S(=O)(=O)N1CCOCC1 | 63.7% |
| Cc1nc(-c2ccccc2)sc1C(=O)CSc1ccc(Cl)cc1 | -5.11% |
| c1ccc2c(c1)OCc1cn[nH]c1-2 | -2.59% |
| Cc1ccc(/C=C/c2nnc(-c3ccccc3)o2)cc1 | -11.8% |
| COC(=O)CSc1[nH]c2ccccc2c1[N+](=O)[O-] | -2.39% |
| CCOC(=O)CSc1[nH]c2cc(OC)ccc2c1[N+](=O)[O-] | 6.24% |
| CN(C)CCOc1ccc(C(C)(C)c2ccccc2)cc1 | -3.02% |
| CN(C)CCOc1ccc2ccccc2c1 | 2.98% |
